The nature of test [1]: qHTS of pediatric cancer cell lines to identify multiple opportunities for drug repurposing: Primary screen for control Hh wild type fibroblast cells (AID 1347106). Also: nearly all actives have a fitted effect of over 55% in size. Also: potency is read from the fitted curve at half-maximal effect. The method, boiled down:
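Viability after 48 h compound treatment at 37C, 500-1,000 cells/well, read as ATP luminescence with CellTiter-Glo. Primary screens used 11-point (MIPE, 0.78 nM-46 µM) or 8-point (NPC, 0.59 nM-46 µM) final concentrations; follow-up screens used 11-point dilutions.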

The nature of test [2]: qHTS of pediatric cancer cell lines to identify multiple opportunities for drug repurposing: Primary screen for Rh41 cells (AID 1347108). Also: nearly all actives have a fitted effect of over 70% in size. Also: potency is read from the fitted curve at half-maximal effect. The method, boiled down: (§1)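 500-1,000 cells/well; 5 h pre-incubation 37 °C/5% CO2; compound pinned; 48 h; CellTiter-Glo, 15 min RT; luminescence. MIPE 11-pt from 0.78 nM, NPC 8-pt from 0.59 nM final. Bortezomib 2.3 µM final as positive control.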
For orientation: Quantitative high-throughput screening tests each substance at several concentrations.

Test [3] is described as follows: qHTS of pediatric cancer cell lines to identify multiple opportunities for drug repurposing: Confirmatory screen for NB1643 cells (AID 1347109). Also: nearly all actives have a fitted effect of over 45% in size. Also: potency is read from the fitted curve at half-maximal effect. The method, boiled down: (§2)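 Cells (500-1,000/well) in growth media were settled 5 h at 37 degrees C, then given compounds for 48 h. Viability was read as CellTiter-Glo luminescence. Primary runs used MIPE at 11 points (0.78 nM-46 µM) and NPC at 8 points (0.59 nM-46 µM); follow-ups used 11 points.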

A short description of test [4]: qHTS of pediatric cancer cell lines to identify multiple opportunities for drug repurposing: Confirmatory screen for A673 cells (AID 1347110).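 Also: cells exposed to compound for 48 h before the viability read; nearly all actives have a fitted effect of over 65% in size.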 Also: potency is read from the fitted curve at half-maximal effect. The method, boiled down:
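A673 cells seeded at 500-1,000 cells/well, rested 5 h, then dosed; primary MIPE 11-point (0.78 nM to 46 µM), NPC (0.59 nM to 46 µM); confirmatory 11-point. CellTiter-Glo luminescence after 48 h.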

Test [5] is described as follows: qHTS of pediatric cancer cell lines to identify multiple opportunities for drug repurposing: Confirmatory screen for SK-N-MC cells (AID 1347111).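 Also: potency is read from the fitted curve at half-maximal effect; cells exposed to compound for 48 h before the readout; nearly all actives have a fitted effect of over 70% in size.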 The essentials: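 Metabolically active cells were quantified by ATP-dependent luminescence (CellTiter-Glo, 15 min at room temperature) following 48 h treatment. Cells had been plated at 500-1,000 per well and settled for 5 h beforehand.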

Test [6] is described as follows: qHTS of pediatric cancer cell lines to identify multiple opportunities for drug repurposing: Confirmatory screen for LAN-5 cells (AID 1347113). Also: nearly all actives have a fitted effect of over 65% in size. Also: potency is read from the fitted curve at half-maximal effect. The method, boiled down: as §2
Test [7] is described as follows: qHTS of pediatric cancer cell lines to identify multiple opportunities for drug repurposing: Confirmatory screen for NB-EBc1 cells (AID 1347115).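 Also: cells exposed to compound for 48 h before the viability read; nearly all actives have a fitted effect of over 45% in size.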 Also: potency is read from the fitted curve at half-maximal effect. The essentials: as §2
Test [8] in a line: qHTS of pediatric cancer cell lines to identify multiple opportunities for drug repurposing: Confirmatory screen for MG 63 (6-TG R) cells (AID 1347119). Also: nearly all actives have a fitted effect of over 55% in size. Also: potency is read from the fitted curve at half-maximal effect. The method, boiled down:
as §2

The nature of test [9]: qHTS of pediatric cancer cell lines to identify multiple opportunities for drug repurposing: Confirmatory screen for control Hh wild type fibroblast cells (AID 1347121). Also: nearly all actives have a fitted effect of over 70% in size. The method, boiled down: as §2
Test [10] is described as follows: qHTS of pediatric cancer cell lines to identify multiple opportunities for drug repurposing: Confirmatory screen for U-2 OS cells (AID 1347122). Also: potency is read from the fitted curve at half-maximal effect; nearly all actives have a fitted effect of over 65% in size. The essentials:
as §2

The nature of test [11]: qHTS of pediatric cancer cell lines to identify multiple opportunities for drug repurposing: Confirmatory screen for Rh41 cells (AID 1347123).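 Also: potency is read from the fitted curve at half-maximal effect; 48 h compound exposure; nearly all actives have a fitted effect of over 60% in size.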 The essentials:
as §2

A short description of test [12]: qHTS of pediatric cancer cell lines to identify multiple opportunities for drug repurposing: Confirmatory screen for Saos-2 cells (AID 1347127). Also: nearly all actives have a fitted effect of over 60% in size. The method, boiled down: as §2
Test [13] can be described thus: qHTS of pediatric cancer cell lines to identify multiple opportunities for drug repurposing: Primary screen for MG 63 (6-TG R) cells (AID 1347105). Also: nearly all actives have a fitted effect of over 50% in size. The method, boiled down:
as §1

Test [14] can be described thus: qHTS of pediatric cancer cell lines to identify multiple opportunities for drug repurposing: Primary screen for Rh30 cells (AID 1347107). Also: series mostly up to about 46 µM; nearly all actives have a fitted effect of over 75% in size. The essentials: as §2
Test [15] in a line: qHTS of pediatric cancer cell lines to identify multiple opportunities for drug repurposing: Primary screen for RD cells (AID 1347104). Also: nearly all actives have a fitted effect of over 55% in size. Also: potency is read from the fitted curve at half-maximal effect. The essentials: as §1
A short description of test [16]: qHTS of pediatric cancer cell lines to identify multiple opportunities for drug repurposing: Confirmatory screen for DAOY cells (AID 1347114). Also: potency is read from the fitted curve at half-maximal effect; nearly all actives have a fitted effect of over 65% in size. The essentials:
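Viability measured as metabolically active cells via CellTiter-Glo luminescence following 48 hours of compound exposure, 11-point dilutions in confirmatory testing. 500-1,000 cells/well plated 5 hours before dosing; controls were DMSO and 2.3 µM bortezomib.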

Test [17] in a line: qHTS of pediatric cancer cell lines to identify multiple opportunities for drug repurposing: Confirmatory screen for RD cells (AID 1347124). The method, boiled down: as §2
Test [18] can be described thus: qHTS of pediatric cancer cell lines to identify multiple opportunities for drug repurposing: Confirmatory screen for Rh30 cells (AID 1347126). Also: potency is read from the fitted curve at half-maximal effect; nearly all actives have a fitted effect of over 55% in size. The essentials: as §2
A short description of test [19]: qHTS of pediatric cancer cell lines to identify multiple opportunities for drug repurposing: Confirmatory screen for Rh18 cells (AID 1347125). Also: nearly all actives have a fitted effect of over 55% in size. The essentials: as §2

The results in this text go back to PubChem BioAssay (NCATS).

Results filed as inconclusive are left out. The source made the active and inactive calls. Calls follow the shape of the dose curve; as a rule, active = well fitted curve in the direction sought with a large enough effect; inconclusive = small, poorly fitted or top-dose-only effect, or another doubt; inactive = no such curve, though single readings can be large; an effect the other way counts as inactive or inconclusive.

Turning to `COc1c(C)c2c(c(O)c1C/C=C(\C)CCC(=O)OCCN1CCOCC1)C(=O)OC2`, the Potency entry in [1], in test [2], in test [8], in test [9] and in [12] was “inactive” throughout. Moreover, the Potency in test [3] was 1.31 µM (active); in test [4] it was 3.69 µM (active); in [5] it was 1.65 µM (active); in test [6], 1.65 µM (active); in [7], 0.827 µM (active); in [10], 0.185 µM (active). Besides, the Potency in [11] was 2.33 µM (active).
Take `CCCCCOc1ccccc1/C(=C\SC)n1ccnc1`: the Potency result in test [13] and in test [14] was “inactive” each time.
For the compound `Nc1ccc2cc3ccc(N)cc3nc2c1`, the Potency in test [15] is 21.1 µM (active); in test [3], 7.37 µM (active); in test [4], 7.37 µM (active); in [5] it was 8.27 µM (active); in test [6], 8.27 µM (active); in test [16], 9.27 µM (active). The Potency in [7] is 13.1 µM (active); in [8], 23.3 µM (active); in test [10], 9.27 µM (active); in test [11], 5.85 µM (active); in test [17], 5.22 µM (active); in test [18], 7.37 µM (active).
As for `C/C(=C(/OCCOc1ccc(Cl)cc1)c1ccc(Cl)cc1Cl)n1ccnc1`, the Potency entry in [13], in test [1] and in [14] was “inactive” in each case.
Take `C=CCNc1nc(NCC=C)nc(N2CCN(C(c3ccc(F)cc3)c3ccc(F)cc3)CC2)n1`: the Potency result in [13], in [1], in test [14] and in test [2] was “inactive” each time.
Consider `Nc1ccc2c(c1)CN1C(=O)c3ccccc3C1=N2`, for which the Potency result in [1] was “inactive”.
Take `COc1ccc([C@@H]2Sc3ccccc3NC(=O)[C@@H]2O)cc1`: the Potency entry in test [1], in test [14] and in test [2] was “inactive” throughout.
Consider `CC(=O)O[C@@H]1C(=O)O[C@@H]2[C@H]1OC(=O)[C@@H]2OC(C)=O`, for which the Potency result in [15], in test [14], in test [2], in test [3], in test [4] and in [6] was “inactive” each time. Moreover, the Potency entry in [7], in [8], in test [9], in test [19] and in test [12] was “inactive” throughout. Further, the Potency is 16.5 µM (active) in [5], 1.17 µM (active) in test [17] and 5.85 µM (active) in test [18].
On to `Oc1ccc(CCNCCCCCCNCCc2ccccc2)cc1O`, for which the Potency entry in test [13], in test [1] and in test [14] was “inactive” throughout.
Regarding `O=C(CCC1CCN(Cc2ccccc2)CC1)c1ccc2c(c1)NCCCC2`, the Potency entry in test [13], in test [1], in [14] and in test [2] was “inactive” each time.
On to `CCC(=O)Oc1ccc2c(c1)CC[C@@H]1[C@@H]2CC[C@@]2(C)[C@H]1C[C@@H](OC(=O)CC)[C@@H]2OC(=O)CC`, for which the Potency entry in test [13], in [1] and in [2] was “inactive” each time.
Turning to `CO[C@@H]1[C@@H](O[C@@H]2O[C@H](C)[C@@H](O[C@H]3C[C@@](C)(O)[C@@H](O)[C@H](C)O3)[C@H](N(C)C)[C@H]2O)[C@@H](CC=O)C[C@@H](C)[C@@H](O[C@@H]2CC[C@H](N(C)C)[C@@H](C)O2)/C=C/C=C/C[C@@H](C)OC(=O)C[C@H]1OC(C)=O`, the Potency entry in [13], in test [1], in test [14] and in test [2] was “inactive” each time.
Regarding `CC(C)(c1ccc(O)cc1)c1ccc(O)cc1`, the Potency result in test [15], in test [1] and in test [14] was “inactive” each time.
With `CC(=O)Nc1ccn(C2COC(COC(=O)c3ccccc3)O2)c(=O)n1` (configuration not stated), the Potency result in test [15], in [1], in test [14] and in test [2] was “inactive” each time.
Regarding `Cc1ccc(Cl)c(OCC(O)CNC(C)(C)C)c1` (configuration not stated), the Potency entry in [13], in test [1], in test [14] and in test [2] was “inactive” in each case.
Take `C[C@@]12CCC[C@H]1[C@@H]1CC[C@H]3C[C@@H](O)CC[C@]3(C)[C@H]1CC2`: the Potency result in test [15], in test [1], in [14] and in [2] was “inactive” each time.
For `CC(C)=CCNc1ncnc2c1ncn2[C@@H]1O[C@H](CO)[C@@H](O)[C@H]1O`, the Potency was 13.3 µM (active) in test [15], 8.41 µM (active) in [1] and 6.68 µM (active) in test [2].
Take `C/C=C(/C(=C/C)c1ccc(OC(C)=O)cc1)c1ccc(OC(C)=O)cc1`: the Potency result in [15], in [1], in test [14] and in test [2] was “inactive” throughout.
